# Measurements published in PubChem BioAssay (NCI).
# Compounds without any hit were thinned out: in the full panel of roughly 79,000, 15% have a hit. A number with no mark means an inactive call. Calls of active or inactive are those of the source. No stated cut-off is given here; in the data, active means growth inhibition above about 70%; inactive means the rest. Where a SMILES comes first, the peptide text is derived from it. The star is where a group is joined. Boc = CC(C)(C)OC(=O)*; OBn = c1ccc(CO*)cc1
# Key:
# [1] = NCI Yeast Anticancer Drug Screen. Data for the rad50 strain (AID 155);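 further: 0% = growth of vehicle-only cultures of the same strain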; settings: S. cerevisiae rad50 strain growth inhibition; at 50.0 µM; active compounds read high
# Outline: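 Growth of the mutant yeast was measured after compound exposure and referenced to vehicle-treated cultures.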
# [2] = NCI Yeast Anticancer Drug Screen. Data for the mec2-1 strain (AID 157); settings: S. cerevisiae mec2-1 strain, at 50.0 µM, active compounds read high
# Outline: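 Readout is yeast growth inhibition, normalised to vehicle-treated controls, in the mec2-1 strain exposed to compound.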
# [3] = NCI Yeast Anticancer Drug Screen. Data for the sgs1 mgt1 strain (AID 161);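 further: 0% = growth of cultures given vehicle only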; settings: S. cerevisiae sgs1 mgt1 strain, at 50.0 µM, active compounds read high
# Outline: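 Growth of a repair-deficient yeast mutant was monitored after compound treatment and expressed as inhibition relative to vehicle-treated cultures.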
# [4] = NCI Yeast Anticancer Drug Screen. Data for the cln2 rad14 strain (AID 165);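 further: 0% = growth equal to vehicle treated cultures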; settings: S. cerevisiae cln2 rad14 strain, at 50.0 µM, active compounds read high
# Outline: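 Relative to vehicle controls, growth inhibition of compound-treated cln2 rad14 yeast was recorded.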
# [5] = NCI Yeast Anticancer Drug Screen. Data for the bub3 strain (AID 167); settings: S. cerevisiae bub3 mutant strain, at 50.0 µM, active compounds read high
# Outline: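 Whole-cell yeast assay. The mutant strain was incubated with compounds, and growth inhibition was determined by comparison with vehicle-treated cells.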
# [6] = NCI Yeast Anticancer Drug Screen. Data for the mlh1 rad18 strain (AID 175); settings: S. cerevisiae mlh1 rad18 strain growth inhibition; at 50.0 µM; active compounds read high
# Outline: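 Test agents were incubated with a yeast strain of defined genotype (DNA damage repair defect). Inhibition of growth was derived by comparison with vehicle-exposed cultures.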
Compound,growth inhibition [1],growth inhibition [2],growth inhibition [3],growth inhibition [4] [%],growth inhibition [5] [%],growth inhibition [6] [%]
[Cl][Pt+2][Cl].[NH-]C1CCC1.[NH2-],3.25%,-3.5%,-3.85%,18.4,-16.1,-66.6
COc1ccccc1/C=N/N1C(=O)C2C3C=CC(O3)C2C1=O (configuration not stated),2.35%,9.8%,0.1%,0.15,3.45,14.5
CN(C)c1ccn(C2OC(CO)C(O)C2SC(C)(C)C)c(=O)n1 (configuration not stated),-1.2%,3.95%,-2.05%,10.8,-1.25,13.8
COc1cc(C(SCc2ccccc2)SCc2ccccc2)ccc1O,28.6%,12.2%,30.9%,28.6,17.4,28.6
CN(C)CCC1(C2=CCCC2)CC/C(=C\c2ccccc2)C1=O (configuration not stated),16.9%,-17.8%,-5.6%,14.7,-45.6,2.5
CCCCCCC(O)CCCCCCCCCCC(=O)O (configuration not stated),-14.3%,0.1%,16.4%,-25.4,-6.8,19.7
Cc1ccc(NCC(O)CN2CCOCC2)cc1 (configuration not stated),34.2%,14.3%,27.2%,-8.05,6.5,36.2
COC(=O)C1Cc2cc3c(cc2C1=O)CCC3 (configuration not stated),-19.2%,-12.8%,-2.8%,6.75,20.4,-5.45
NC(=O)N1CCCCC1,7.2%,-6.6%,24.4%,7.2,13.9,4.65
CC(NC(=O)C(NC(=O)OC(C)(C)C)C(C)C)C(=O)N1CCCC1C(=O)NCC(=O)NC(C(=O)NCC(=O)OCc1ccccc1)C(C)C (configuration not stated) (Boc-VAPGVG-OBn; configuration not given here),-30.1%,-33.4%,-20.9%,6.85,-18.9,-48.4
C=C(C)COC(=O)Nc1cccc(Cl)c1,58.9%,-4.15%,4.7%,13.4,10.2,24.9
COC(=O)c1ccccc1NC(=O)/C(=N\NC(C)(C)C)C(C#N)c1nc(-c2ccc([N+](=O)[O-])cc2)cs1 (configuration not stated),-4.35%,14%,-0.6%,18.6,26.1,-8.3
O=C(Cc1ccccc1)NC(=O)Nc1ccccc1,-7.5%,-10.2%,-8.4%,-0.15,-3.1,0.4
CN(C(=O)CCC(=O)O)c1ccccc1C(=O)O,0.2%,-2.35%,11%,-5.75,0.85,-15.9
O=C(Nc1ccc(Cl)cc1)NS(=O)(=O)c1coc2cc(F)ccc2c1=O,7%,-11.2%,-23.6%,31.6,16.4,11.4
O=c1c2ccccc2oc2cc3c(c(O)c12)CCCC3,-7.65%,-13.9%,-14.5%,-6.95,3.15,-2.95
COCCNc1ccc([N+](=O)[O-])cc1[N+](=O)[O-],1.85%,-1.85%,-3.75%,-26.9,-8.65,7.1
O=C1C2=Cc3ccccc3OC2(O)Oc2ccc(O)cc21 (configuration not stated),8.5%,6.75%,-6.05%,-2,-38.6,-33.5
O=C(Nc1ccccc1)c1ccc(I)cc1,7.05%,-31.7%,8.3%,-7.35,3.95,-25.3

Compound,growth inhibition [1],growth inhibition [2],growth inhibition [3],growth inhibition [4] [%],growth inhibition [5] [%],growth inhibition [6] [%]
CCOC(=O)c1ccc(/C(C)=N/NC(N)=S)cc1,7.35%,3.8%,21%,15.4,5.35,-9.5
CCOC(=O)C(O)Cc1cnc2ccccc2n1 (configuration not stated),-1.45%,-13.3%,-12.3%,-13.3,-11.1,7.55
O=C1OCC/C1=C\c1ccsc1,6.4%,10.2%,-6.9%,-6,-8.3,-3.4
CCOC(=O)/C(F)=C/c1ccc(C)cc1,20.6%,-8.55%,3.85%,11.1,0.15,8.4
Cc1nc(N)c(N2CCN(CN)CC2)c(=O)[nH]1,-35.2%,7.1%,-5.85%,21.6,25.9,-38
COc1cc(C2C(C(C)=O)=C(C)Oc3cc4c(cc32)OCO4)cc(OC)c1O (configuration not stated),21.1%,2.5%,-0.25%,4.15,10.1,35.5
CCC1(C)CCC(C)c2ccccc21 (configuration not stated),-1.75%,-5.4%,3.45%,3.45,-0.8,0.3
S=C(NNC1=NCCN1)Nc1ccccc1,-54%,-19.9%,-19.8%,3.15,-20.9,-12.7
COc1cccc(C(=O)c2ccncc2)c1OC,-10.2%,-4.65%,-5.6%,4.4,1.1,-4.85
NC(=S)c1cc[n+]([O-])cc1,8.65%,2.55%,5.4%,-11.2,-7.2,-3.8
CC(=O)N=C1N(/C=C2\C(=O)Oc3ccccc3C2=O)C(=O)/C(=C/c2ccc3c(c2)OCO3)N1C,21.6%,-5.55%,5.25%,9.4,-6.35,10.5
C=CCc1ccc(OC(=O)Nc2cccc(OC)c2)c(OC)c1,74.5% (active),86.8% (active),73.9% (active),-7.45,53.9,68.8
CC(=O)Nc1ccc(N(C)C)cc1Cl,-24.6%,-17.2%,-13.7%,-17.1,-1.8,-16.1
Cc1ccc2nc(CC(=O)c3ccccc3)c(CC(=O)c3ccccc3)nc2c1,0.7%,-17%,2.25%,24.1,0.15,-2.9
COc1cnc2cc(C(=O)O)c3ccccc3c2c1,40.5%,9.7%,13.2%,23.1,-1.15,29.1
Cc1cccc(CN(C)Cc2cc(Cl)cc(C)c2O)c1O,14.8%,-1.6%,1.1%,-36,-1.25,4.15
C1=CC2=CC=CC3c4nc5ccc6ccccc6c5nc4C(=C1)C23 (configuration not stated),11.4%,-9.3%,-0.9%,4.25,-2.55,8.75
CC[n+]1c([S-])nn(C)c1-c1cnccn1,-2.8%,-4.9%,-9.05%,-13.9,24,-12.5
